Laboratory results taken from PubChem BioAssay (NCATS).
Inconclusive results are not listed. Activity calls are given as the source filed them. The call rests on the fitted dose curve; in most records, active means well fitted curve in the direction sought with a large enough effect; inconclusive means small, poorly fitted or top-dose-only effect, or another doubt; inactive means no such curve, though single readings can be large; an effect the other way counts as inactive or inconclusive.

How the values were obtained:
[1] = Quantitative High-Throughput drug screen in 47 multiple myeloma cell lines against the NCATS MIPE library collection: KMS21BM_JCRB cell viability assay (AID 1918974); details: ATP luminescence, 48 h; viability: at 45.8 µM unless noted
Procedure, shortened: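 Viability readout: CellTiter-Glo luminescence following 5 min room-temperature incubation with reagent. Prior exposure: 48 h, 37C, humidified 5% CO2, 500 cells per well.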

[2] = Quantitative High-Throughput drug screen in 47 multiple myeloma cell lines against the NCATS MIPE library collection: KMS26_JCRB cell viability assay (AID 1918975); further: nearly all actives have a fitted effect of over 45% in size
Procedure, shortened: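 Inhibition of cell viability is measured here. Each line was plated at 500 cells per well, treated with MIPE 4.0 drugs, kept 48 hours at 37C, then assayed for ATP content by CellTiter-Glo luminescence.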

[3] = Quantitative High-Throughput drug screen in 47 multiple myeloma cell lines against the NCATS MIPE library collection: MMM1_PLB cell viability assay (AID 1918976); further: nearly all actives have a fitted effect of over 35% in size
Procedure, shortened: (§1)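 qHTS format: cells plated (500/well), pin-dosed with MIPE 4.0 compounds, kept 48 h at 37 °C. Readout was CellTiter-Glo luminescence, median RLU.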

[4] = Quantitative High-Throughput drug screen in 47 multiple myeloma cell lines against the NCATS MIPE library collection: NCIH929_DSMZ cell viability assay (AID 1918978); further: nearly all actives have a fitted effect of over 35% in size
Procedure, shortened: as §1

[5] = Quantitative High-Throughput drug screen in 47 multiple myeloma cell lines against the NCATS MIPE library collection: MM1S_ATCC cell viability assay (AID 1918980); further: nearly all actives have a fitted effect of over 45% in size
Procedure, shortened: as §1

[6] = Quantitative High-Throughput drug screen in 47 multiple myeloma cell lines against the NCATS MIPE library collection: MM1R_ATCC cell viability assay (AID 1918981); further: nearly all actives have a fitted effect of over 35% in size
Procedure, shortened: as §1

[7] = Quantitative High-Throughput drug screen in 47 multiple myeloma cell lines against the NCATS MIPE library collection: LP1_DSMZ cell viability assay (AID 1918982); further: nearly all actives have a fitted effect of over 35% in size
Procedure, shortened: as §1

[8] = Quantitative High-Throughput drug screen in 47 multiple myeloma cell lines against the NCATS MIPE library collection: KMS28PE_JCRB cell viability assay (AID 1918983); further: nearly all actives have a fitted effect of over 35% in size
Procedure, shortened: as §1

[9] = Quantitative High-Throughput drug screen in 47 multiple myeloma cell lines against the NCATS MIPE library collection: L363_DSMZ cell viability assay (AID 1918984); further: nearly all actives have a fitted effect of over 40% in size
Procedure, shortened: as §1

[10] = Quantitative High-Throughput drug screen in 47 multiple myeloma cell lines against the NCATS MIPE library collection: KMS34_JCRB cell viability assay (AID 1918985); further: nearly all actives have a fitted effect of over 40% in size
Procedure, shortened: as §1

[11] = Quantitative High-Throughput drug screen in 47 multiple myeloma cell lines against the NCATS MIPE library collection: OCIMY7_PLB cell viability assay (AID 1918987); further: nearly all actives have a fitted effect of over 65% in size
Procedure, shortened: as §1

[12] = Quantitative High-Throughput drug screen in 47 multiple myeloma cell lines against the NCATS MIPE library collection: OCIMY5_PLB cell viability assay (AID 1918988); further: nearly all actives have a fitted effect of over 65% in size
Procedure, shortened: as §1

[13] = Quantitative High-Throughput drug screen in 47 multiple myeloma cell lines against the NCATS MIPE library collection: OPM1_PLB cell viability assay (AID 1918989); further: nearly all actives have a fitted effect of over 40% in size
Procedure, shortened: as §1

[14] = Quantitative High-Throughput drug screen in 47 multiple myeloma cell lines against the NCATS MIPE library collection: SKMM1_PLB cell viability assay (AID 1919863); details: SKMM1 myeloma viability, CellTiter-Glo ATP, 48 h; viability: active compounds read low; further: nearly all actives have a fitted effect of over 35% in size
Procedure, shortened: as §1

[15] = Quantitative High-Throughput drug screen in 47 multiple myeloma cell lines against the NCATS MIPE library collection: XG6_PLB cell viability assay (AID 1919865); further: nearly all actives have a fitted effect of over 40% in size
Procedure, shortened: as §1

[16] = Quantitative High-Throughput drug screen in 47 multiple myeloma cell lines against the NCATS MIPE library collection: XG1_PLB cell viability assay (AID 1919866); further: nearly all actives have a fitted effect of over 35% in size
Procedure, shortened: as §1

[17] = Quantitative High-Throughput drug screen in 47 multiple myeloma cell lines against the NCATS MIPE library collection: VP6_DJ cell viability assay (AID 1919867); further: nearly all actives have a fitted effect of over 40% in size
Procedure, shortened: as §1

[18] = Quantitative High-Throughput drug screen in 47 multiple myeloma cell lines against the NCATS MIPE library collection: OCIMY1_PLB cell viability assay (AID 1918979); further: nearly all actives have a fitted effect of over 35% in size
Procedure, shortened: as §1

[19] = Quantitative High-Throughput drug screen in 47 multiple myeloma cell lines against the NCATS MIPE library collection: U266_ATCC cell viability assay (AID 1919864); further: nearly all actives have a fitted effect of over 35% in size
Procedure, shortened: as §1

[20] = Quantitative High-Throughput drug screen in 47 multiple myeloma cell lines against the NCATS MIPE library collection: MOLP8_DSMZ cell viability assay (AID 1918977); further: nearly all actives have a fitted effect of over 45% in size
Procedure, shortened: as §1

Measured: Potency
Potency means the concentration at half of the fitted maximal effect.

Cc1ccc(C(N)=O)cc1Nc1nccc(-c2cn(C(C)C)c3cnccc23)n1
active: [1] 0.935 µM | [2] 10.5 µM | [3] 16.6 µM | [4] 2.96 µM | [5] 7.43 µM | [6] 8.33 µM | [7] 8.33 µM | [8] 13.2 µM | [9] 2.64 µM | [10] 6.62 µM | [11] 0.935 µM | [12] 7.43 µM | [13] 7.43 µM | [14] 16.6 µM | [15] 2.64 µM | [16] 3.72 µM | [17] 2.35 µM

COc1ccc(OC)c(-c2nnc3ccc(-c4ccc(OC)c(O[C@@H]5CCOC5)c4)nn23)c1
active: [1] 7.43 µM | [2] 20.9 µM | [3] 11.8 µM | [4] 9.35 µM | [18] 20.9 µM | [5] 7.43 µM | [6] 8.33 µM | [7] 14.8 µM | [8] 14.8 µM | [9] 10.5 µM | [12] 16.6 µM | [13] 8.33 µM | [14] 18.7 µM | [19] 7.43 µM | [15] 8.33 µM | [16] 7.43 µM | [17] 6.62 µM

O=C(O)c1ccc2c(c1)nc(Nc1cccc(Cl)c1)c1ccncc12
active: [1] 3.32 µM | [3] 14.8 µM | [20] 10.5 µM | [4] 3.72 µM | [18] 18.7 µM | [5] 6.62 µM | [6] 10.5 µM | [8] 13.2 µM | [9] 4.69 µM | [10] 10.5 µM | [11] 2.35 µM | [12] 13.2 µM | [13] 9.35 µM | [14] 10.5 µM | [15] 3.72 µM | [16] 4.18 µM | [17] 5.9 µM

O=C(C=Cc1cccnc1)NCCCCC1CCN(C(=O)c2ccccc2)CC1
active: [1] 0.0166 µM | [2] 0.0053 µM | [4] 0.0132 µM | [5] 0.0296 µM | [8] 0.132 µM | [10] 0.0166 µM | [11] 0.0105 µM | [12] 0.0418 µM | [13] 0.0118 µM | [14] 0.059 µM | [19] 18.7 µM | [15] 0.0743 µM | [16] 0.001 µM | [17] 0.0187 µM

CN(C)CC=CC(=O)Nc1cc2c(Nc3ccc(F)c(Cl)c3)ncnc2cc1O[C@H]1CCOC1
active: [1] 0.166 µM | [2] 6.62 µM | [3] 20.9 µM | [4] 5.26 µM | [18] 16.6 µM | [5] 5.9 µM | [6] 13.2 µM | [8] 18.7 µM | [9] 1.32 µM | [10] 20.9 µM | [11] 0.372 µM | [12] 3.32 µM | [13] 3.72 µM | [14] 6.62 µM | [19] 20.9 µM | [15] 2.64 µM | [16] 4.18 µM | [17] 0.59 µM

Cc1cc(Nc2cc(NC(=O)c3c(Cl)cccc3Cl)ccn2)nc(N)n1
active: [1] 0.418 µM | [2] 16.6 µM | [4] 9.35 µM | [5] 0.209 µM | [6] 0.469 µM | [7] 0.418 µM | [8] 26.4 µM | [9] 1.66 µM | [10] 1.18 µM | [11] 0.59 µM | [19] 6.62 µM | [15] 4.69 µM | [17] 1.66 µM

Nc1ccccc1NC(=O)c1ccc(CNc2nccc(-c3cccnc3)n2)cc1
active: [1] 0.662 µM | [2] 1.32 µM | [20] 1.18 µM | [4] 1.18 µM | [18] 3.32 µM | [5] 0.935 µM | [6] 0.743 µM | [7] 2.09 µM | [8] 2.96 µM | [9] 1.18 µM | [11] 0.526 µM | [12] 0.833 µM | [13] 0.264 µM | [14] 1.66 µM | [15] 2.64 µM | [16] 1.18 µM | [17] 0.469 µM

Cn1cncc1[C@@](N)(c1ccc(Cl)cc1)c1ccc2c(c1)c(-c1cccc(Cl)c1)cc(=O)n2C
active: [1] 16.6 µM | [3] 14.8 µM | [20] 7.43 µM | [4] 5.26 µM | [5] 6.62 µM | [6] 23.5 µM | [8] 8.33 µM | [10] 0.833 µM | [11] 0.0148 µM | [13] 16.6 µM | [14] 13.2 µM | [15] 1.87 µM | [16] 0.332 µM | [17] 14.8 µM

COc1ccc2c(c1)CC[C@@H](CN(C)CC(=O)O)[C@H]2c1ccccc1
active: [1] 5.26 µM | [2] 1.87 µM | [3] 14.8 µM | [5] 9.35 µM | [6] 3.72 µM | [8] 4.18 µM | [9] 1.66 µM | [10] 4.69 µM | [11] 0.833 µM | [12] 1.48 µM | [13] 10.5 µM | [14] 1.05 µM | [19] 16.6 µM | [15] 0.833 µM | [16] 0.833 µM | [17] 1.87 µM
